{"source": "PubChem BioAssay (EPA / NIEHS)", "note": "“And” between values parts separate entries of the source, which are not always exact repeats. Equal entries are not always repeated. Where a structure was tested more than once in an assay, its records may differ in their call. The source made the active and inactive calls. How the source made its calls: active means hit-call score of the fitted dose curve at least 0.9, where 1 is the maximum; inactive means score below 0.9.", "data": [{"read-out": "Cytochrome P450 (CYP1A1), CYP1A1 (gene 1543)", "test": "LTEA_HepaRG_CYP1A1: Life Technologies and Expression Analysis (LTEA) Assay for Cytochrome P450 (CYP1A1) using HepaRG (AID 2283454)", "conditions": "mRNA level, 48 h; actives raise or lower the signal", "protocol": "LTEA_HepaRG is a cell based, multiplexed-readout assay that uses HepaRG, a human liver cell line, with measurements taken at 48 hours after chemical dosing on a 96-well plate.LTEA_HepaRG_CYP1A1 is one of 102 assay component(s) measured in the LTEA HepaRG cell culture assay. It is a marker of NR mediated metabolism.Data from the assay component LTEA_HepaRG_CYP1A1 was analyzed into 1 endpoint. This assay endpoint, LTEA_HepaRG_CYP1A1, was analyzed with bidirectional fitting relative to DMSO as the negative control and baseline of activity. Using a type of inducible reporter, measures of mRNA induction for gain or loss-of-signal activity can be used to understand regulation of transcription factor activity. To generalize the intended target to other relatable targets, this assay endpoint is annotated to the cyp intended target family, where the subfamily is xenobiotic metabolism.\nA total of 1060 chemcials from the ToxCast library were tested in eight-point concentration-response experiments. Cell culture and cytotoxicity assays were conducted at Thermo Fisher Scientific's Custom Services facility (Madison, WI). A single lot of human HepaRG cells (Thermo Fisher Scientific, Frederick, MD) was used for the cell culture experiments. 96-well format collagen type I coated plates of human HepaRG cells were prepared using established methods. Briefly, cryopreserved HepaRG cells were thawed, plated at a density of approximately 100,000 cells/well in HepaRG Thaw, Plate, and General Purpose media (HPRG770, Thermo Fisher Scientific), and incubated for 48 hours. 0.5% DMSO was selected as vehicle control to balance the requisite need of DMSO in HepaRG cultures to maintain differentiation (for example, baseline metabolism, proportions of hepatocytes vs. cholangiocytes), while enabling further hepatic receptor pathway activation (for example, PXR and CAR) in response to chemical exposure. 48 hours after plating, the culture medium was replaced with HepaRG Serum-Free Incudtion Media. Cells were exposed to each test chemical in duplicate and maintained in CO2 incubators for another 48 hours. Chemical plates were thawed to room temperature and 200x concentrations of treatment groups were prepared. 8-point conentration-reponse curves were made with the highest exposure at 100 uM, followed by half-log dilutions, all in 0.5% DMSO. Each test plate contained variouse controls, induction positive controls (1mM phenobarbital), cytotoxicity positive controls ([…] aflatoxin B1), vehicle controls (0.5% DMSO), and total lysis controls (0.5% DMSO). Cell morphology images were taken using an Essen IncuCyte FLR automated microscope, with six 96-well plates imaged in about 24 minutes. Images were captured and exported and JPEG files. Spent culture media was transfered to black-well plates for the LDH assay, and remaining media was sorted at -80 C for later use. Cells were treated with RLT buffer and frozen until shipped for gene expression analysis. Total RNA was isolated from the cell suspension in 75 uL of Buffer RLT (Qiagen, Germantown, MD 20874) by Quintiles/Expression Analysis (Durham, NC) using a custom isolation procedure. Total RNA from each plate well was transferred to a preamplification plate. Fluidigm's 96.96 Dynamic ArrayTM (Fluidigm, Amsterdam, the Netherlands) technology was used for gene expression analyses by quantitative reverse transcription polymerase chain reaction (qRT-PCR, performed by Quintiles/Expression Analysis, Durham, NC)89. Standard TaqManTM Assays (Applied Biosystems/ThermoFisher Scientific, Foster City, CA) were used to assess the expression of 93 genes selected based on their selectivity and sensitivity to important hepatic receptors known to be modulated by environmental chemicals; importance in human hepatocyte functionality; and hepatotoxicity. […]", "values": [{"smiles": "CCCC1COC(Cn2cncn2)(c2ccc(Cl)cc2Cl)O1", "note": "(stereo not given)", "AC50": "40 µM (active)"}, {"smiles": "CCOC(=O)CC(SP(=S)(OC)OC)C(=O)OCC", "note": "(stereo not given)", "AC50": "22.8 µM (active)"}, {"smiles": "CCON=C(CC)C1=C(O)CC(c2c(C)cc(C)cc2C)CC1=O", "note": "(stereo not given)", "outcome": "inactive"}, {"smiles": "CCCCNC(=O)OCC#CI", "AC50": "50 µM (active)"}, {"smiles": "CC(Oc1ccc(Cl)cc1Cl)C(=O)O", "note": "(stereo not given)", "AC50": "50 µM (active)"}, {"smiles": "COc1cnc(OC)n2nc(NS(=O)(=O)c3c(OCC(F)F)cccc3C(F)(F)F)nc12", "AC50": "32.8 µM (active)"}, {"smiles": "COC(=O)C(C)Oc1ccc(Oc2ccc(Cl)cc2Cl)cc1", "note": "(stereo not given)", "AC50": "38.3 µM (active)"}, {"smiles": "CCc1nn(C)c(C(=O)NCc2ccc(C(C)(C)C)cc2)c1Cl", "outcome": "inactive"}, {"smiles": "C=CC1(C)OC(=O)N(c2cc(Cl)cc(Cl)c2)C1=O", "note": "(stereo not given)", "AC50": "24.6 µM (active)"}, {"smiles": "COP(N)(=O)SC", "note": "(stereo not given)", "outcome": "inactive"}, {"smiles": "C#CCOS(=O)OC1CCCCC1Oc1ccc(C(C)(C)C)cc1", "note": "(stereo not given)", "outcome": "inactive"}, {"smiles": "CC(C)(C)c1ccc(CSc2cnn(C(C)(C)C)c(=O)c2Cl)cc1", "AC50": "14.2 µM (active)"}, {"smiles": "Cc1ccc(-c2c(Cl)nc(C#N)n2S(=O)(=O)N(C)C)cc1", "AC50": "3.53 µM (active)"}, {"smiles": "CC1=C(C(=O)Nc2ccccc2)SCCO1", "AC50": "89.9 µM (active)"}, {"smiles": "Fc1ccc(Oc2ccnc3cc(Cl)cc(Cl)c23)cc1", "AC50": "24 µM (active)"}, {"smiles": "CCCN(CCC)c1c([N+](=O)[O-])cc(S(N)(=O)=O)cc1[N+](=O)[O-]", "AC50": "11.5 µM (active) and 50 µM (active) and 35.1 µM (active)"}, {"smiles": "Oc1ccccc1-c1ccccc1", "outcome": "inactive"}, {"smiles": "O=C(O)c1nc(Cl)ccc1Cl", "outcome": "inactive", "AC50": "50 µM (active)"}, {"smiles": "CCOP(=S)(OCC)SCn1c(=O)oc2cc(Cl)ccc21", "AC50": "53.7 µM (active)"}, {"smiles": "COC(=O)N(OC)c1ccccc1COc1ccn(-c2ccc(Cl)cc2)n1", "AC50": "13 µM (active)"}, {"smiles": "Cc1c(F)c(F)c(COC(=O)C2C(/C=C(\\Cl)C(F)(F)F)C2(C)C)c(F)c1F", "note": "(stereo not given)", "AC50": "50 µM (active)"}, {"smiles": "CC(C)C1(C)N=C(c2nc3ccccc3cc2C(=O)O)NC1=O", "note": "(stereo not given)", "AC50": "34.6 µM (active)"}, {"smiles": "COC(=O)c1ccccc1C(=O)OC", "outcome": "inactive"}, {"smiles": "COc1ccc(C(c2ccc(OC)cc2)C(Cl)(Cl)Cl)cc1", "AC50": "22.6 µM (active)"}, {"smiles": "CON(C)C(=O)Nc1ccc(Cl)c(Cl)c1", "AC50": "72.7 µM (active)"}, {"smiles": "C=CCC1=C(C)[C@@H](OC(=O)[C@@H]2[C@@H](C=C(C)C)C2(C)C)CC1=O", "AC50": "63 µM (active)"}, {"smiles": "N#Cc1cc(Br)c(O)c(Br)c1", "AC50": "73.6 µM (active)"}, {"smiles": "CCCCNC(=O)n1c(NC(=O)OC)nc2ccccc21", "AC50": "26.1 µM (active)"}, {"smiles": "COP(=S)(OC)Oc1nc(Cl)c(Cl)cc1Cl", "AC50": "80.5 µM (active)"}, {"smiles": "O=C(Nc1ccccc1)Nc1ccnc(Cl)c1", "AC50": "23.7 µM (active)"}, {"smiles": "CC1COC(Cn2cncn2)(c2ccc(Oc3ccc(Cl)cc3)cc2Cl)O1", "note": "(stereo not given)", "AC50": "12.2 µM (active)"}, {"smiles": "N#CC(CCc1ccc(Cl)cc1)(Cn1cncn1)c1ccccc1", "note": "(stereo not given)", "AC50": "9.8 µM (active)"}, {"smiles": "COC(=O)C=C(C)OP(=O)(OC)OC", "outcome": "inactive"}, {"smiles": "CNC(=O)ON=CC(C)(C)SC", "outcome": "inactive"}, {"smiles": "CNC(=S)S", "AC50": "50 µM (active)"}, {"smiles": "COc1nc(NC(C)C)nc(NC(C)C)n1", "AC50": "36 µM (active)"}, {"smiles": "CCOC(=O)C(Cl)Cc1cc(-n2nc(C)n(C(F)F)c2=O)c(F)cc1Cl", "note": "(stereo not given)", "AC50": "61.9 µM (active)"}, {"smiles": "CCOc1cc(Oc2ccc(C(F)(F)F)cc2Cl)ccc1[N+](=O)[O-]", "AC50": "9.84 µM (active)"}, {"smiles": "C=CCC1=C(C)C(OC(=O)C2C(C=C(C)C)C2(C)C)CC1=O", "note": "(stereo not given)", "AC50": "50 µM (active) and 31.8 µM (active) and 35.1 µM (active)"}]}]}
